SMILES strings stand for the structures. Results filed as inconclusive are left out. Active and inactive are the calls of the source. The calls were made as follows: active = hit-call score of the fitted dose curve at least 0.9, where 1 is the maximum; inconclusive = response in the unintended direction; inactive = score below 0.9.

By AC50 is commonly meant the concentration giving half of the maximal activity seen.

Chain of sheep Cyclooxygenase-1 (Cox1), PTGS1 (gene 443551) (P05979 whole entry, looked up): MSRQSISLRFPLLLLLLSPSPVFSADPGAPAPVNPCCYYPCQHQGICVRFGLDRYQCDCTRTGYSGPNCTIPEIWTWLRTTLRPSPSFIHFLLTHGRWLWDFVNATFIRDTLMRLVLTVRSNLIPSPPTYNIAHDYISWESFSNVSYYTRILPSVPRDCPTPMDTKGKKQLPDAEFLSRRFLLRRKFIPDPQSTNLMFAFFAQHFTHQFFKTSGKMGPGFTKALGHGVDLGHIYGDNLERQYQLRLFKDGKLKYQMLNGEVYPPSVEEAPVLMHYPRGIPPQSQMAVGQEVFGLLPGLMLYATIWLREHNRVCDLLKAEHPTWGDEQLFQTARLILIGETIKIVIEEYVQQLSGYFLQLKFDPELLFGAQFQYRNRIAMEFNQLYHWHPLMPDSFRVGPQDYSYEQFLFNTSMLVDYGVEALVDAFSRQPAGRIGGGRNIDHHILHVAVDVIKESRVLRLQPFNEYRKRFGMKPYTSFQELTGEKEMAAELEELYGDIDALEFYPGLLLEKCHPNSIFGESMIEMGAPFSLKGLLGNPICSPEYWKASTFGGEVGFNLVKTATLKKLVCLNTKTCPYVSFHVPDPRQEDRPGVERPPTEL

In one assay the target is rat Monoamine Oxidase, MAO-B, Central (MAOBC), Maob (gene 25750) (UniProt P19643). Kind of assay: NVS_ENZ_rMAOBC: NovaScreen (NVS) Enzymatic Assay for rat Monoamine Oxidase, MAO-B, Central (MAOBC) (AID 2283238). The method in brief: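 Rat brain tissue extract served as the cell-free MAO-B source; enzyme activity was read by scintillation counting 1.17 hours after compound addition. Loss of signal versus DMSO baseline was fitted; primary single-concentration screen at 25 uM, follow-up concentration-response up to 50 uM.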
Chain of rat Monoamine Oxidase, MAO-B, Central (MAOBC), Maob (gene 25750) (P19643 whole entry, looked up): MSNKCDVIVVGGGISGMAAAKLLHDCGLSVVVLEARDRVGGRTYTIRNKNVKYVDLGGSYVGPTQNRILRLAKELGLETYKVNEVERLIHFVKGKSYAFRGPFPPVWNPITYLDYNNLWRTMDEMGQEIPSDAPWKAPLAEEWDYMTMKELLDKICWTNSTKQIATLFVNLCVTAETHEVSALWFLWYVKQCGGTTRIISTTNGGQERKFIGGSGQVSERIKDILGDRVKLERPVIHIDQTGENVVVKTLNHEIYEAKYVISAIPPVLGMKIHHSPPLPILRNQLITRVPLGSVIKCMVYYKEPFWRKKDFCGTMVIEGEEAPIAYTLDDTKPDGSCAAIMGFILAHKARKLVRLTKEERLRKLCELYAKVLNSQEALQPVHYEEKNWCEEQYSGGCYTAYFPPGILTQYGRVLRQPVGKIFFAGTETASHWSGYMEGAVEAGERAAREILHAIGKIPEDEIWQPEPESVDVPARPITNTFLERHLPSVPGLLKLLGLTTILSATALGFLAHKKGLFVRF
Consider `CSC1=N[C@@](C)(c2ccccc2)C(=O)N1Nc1ccccc1`, for which the compound was classed as inactive.

`CSc1nnc(C(C)(C)C)c(=O)n1N`: the AC50 was 16.8 µM (active).

In the case of `CC[C@H](C)[C@H]1O[C@]2(C=C[C@@H]1C)C[C@@H]1C[C@@H](C/C=C(\C)[C@@H](O[C@H]3C[C@H](OC)[C@@H](O[C@H]4C[C@H](OC)[C@@H](NC)[C@H](C)O4)[C@H](C)O3)[C@@H](C)/C=C/C=C3\CO[C@@H]4[C@H](O)C(C)=C[C@@H](C(=O)O1)[C@]34O)O2`, the outcome was inactive.

For the compound `CCC(=O)Nc1ccc(Cl)c(Cl)c1`, the AC50 is 13 µM (active).

For the compound `Nc1c(Cl)cc([N+](=O)[O-])cc1Cl`, the AC50 is 15.3 µM (active).

Take `COP(=O)(OC)OC(Br)C(Cl)(Cl)Br` (centres undefined): the outcome was inactive.

The target in another assay is sheep Cyclooxygenase-1 (Cox1), PTGS1 (gene 443551) (UniProt P05979). The assay can be described thus: NVS_ENZ_oCOX1: NovaScreen (NVS) Enzymatic Assay for sheep Cyclooxygenase-1 (Cox1) (AID 2283239).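 Also: actives reduce cyclooxygenase activity so potencies are for inhibitors.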 The method in brief:
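Native ovine seminal vesicle protein serves as enzyme source in this biochemical assay. Colorimetric signal is recorded 0.66 h after chemical addition, and decreases versus the DMSO control define activity.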
With `CC(C)=CC1C(C(=O)OCN2C(=O)C3=C(CCCC3)C2=O)C1(C)C` (centres undefined), the AC50 is 4.96 µM (active).

On to `CCCSP(=O)(OCC)SCCC`, for which the outcome was inactive.

Take `CCCCOC(=O)c1ccccc1C(=O)O`: the compound was called inactive.

(Values after PubChem BioAssay (EPA / NIEHS).)
